Measured values: the supplement of paper PMC3334620
The full ranking holds about 33,000 sequences; the median of “E-score (-0.5 to 0.5)” is about -0.015, and the highest 2% start at about 0.3. Shown is part of a subset that was picked to be rich in the highest values.

Biological target: T1, Abf1 (UniProt P14164)
T1 sequence: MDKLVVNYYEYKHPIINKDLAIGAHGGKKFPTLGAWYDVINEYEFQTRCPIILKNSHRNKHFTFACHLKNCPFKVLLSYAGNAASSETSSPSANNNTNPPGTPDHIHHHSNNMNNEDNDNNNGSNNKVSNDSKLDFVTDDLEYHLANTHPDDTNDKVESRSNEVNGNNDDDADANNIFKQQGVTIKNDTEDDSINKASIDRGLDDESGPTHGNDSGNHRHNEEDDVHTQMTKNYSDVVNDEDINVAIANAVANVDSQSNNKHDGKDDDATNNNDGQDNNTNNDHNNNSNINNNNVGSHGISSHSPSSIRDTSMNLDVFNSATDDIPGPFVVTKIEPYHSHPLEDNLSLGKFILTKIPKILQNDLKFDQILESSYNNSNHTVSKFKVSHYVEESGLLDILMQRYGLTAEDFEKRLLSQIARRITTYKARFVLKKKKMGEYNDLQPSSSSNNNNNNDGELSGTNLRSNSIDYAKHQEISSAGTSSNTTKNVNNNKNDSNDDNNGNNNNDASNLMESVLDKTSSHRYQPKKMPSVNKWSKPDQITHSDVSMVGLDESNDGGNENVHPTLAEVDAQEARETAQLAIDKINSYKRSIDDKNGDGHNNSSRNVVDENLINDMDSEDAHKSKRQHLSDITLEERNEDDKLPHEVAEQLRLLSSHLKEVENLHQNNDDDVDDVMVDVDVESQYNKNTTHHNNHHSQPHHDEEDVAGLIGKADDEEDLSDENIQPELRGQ
Experiment: PBM E-score (8-mer binding enrichment) (E-score (-0.5 to 0.5)); higher = stronger / more preferred TF binding
Conditions: protein concentration: 200 nM; construct: GST-full length
Procedure: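 Universal 'all 10-mer' protein binding microarrays (Agilent AMADID 015681) probed with GST-tagged S. cerevisiae TFs (full-length or DBD) made by in vitro transcription/translation (PURExpress), about 100-200 nM. Bound TF was detected with fluorescent anti-GST. Each ungapped 8-mer (which stands for itself and its reverse complement) is scored by the PBM enrichment score (E-score), a modified Wilcoxon-Mann-Whitney statistic from -0.5 to +0.5, computed with the Universal PBM Analysis Suite. Scale: above 0.35 generally sequence-specific binding.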

Sequence	PBM E-score
CTTTATCA	0.313
TATACGAA	0.368
CAAGGAAA	-0.198
AATAAGCG	-0.0622
TCAGCAGA	-0.0392
AAACGAAA	0.159
TATCGTCA	0.33
TCCGTTAA	0.0849
CGACGGCG	0.171
GCGTATGA	0.0421
CAAACGGG	-0.0186
ATATAATA	0.0977
ACGAAACC	0.196
AATTCGTC	0.315
AGTCGTGA	0.249
ATAATGAC	0.258
ACGGACGA	0.263
TCGCACGA	0.317
CCGCCATC	-0.26
ATCACCAT	0.254
CCGTACAA	0.432
CGGTATCA	0.204
CCGGATGA	-0.024
AACGGACT	-0.0919
GTACACGA	0.362

Sequence	PBM E-score
GACCGGCC	-0.229
AAATTCGC	0.0441
ACGTACAG	-0.0233
GGGATATA	-0.045
ACGACATC	0.303
AAATCGTC	0.347
TAGTACCA	-0.0108
AGGCCCTA	-0.113
GCAGTGAC	0.15
ACAGGTCA	-0.0348
CGTTTATC	0.297
ACTAAGTG	0.108
GGGATACA	-0.0572
GGTGATCA	0.305
GCGACCAC	0.134
CTAGTGAC	0.316
AAGAACAT	0.157
ATACGGCC	0.208
GGTAATAC	0.099
CTGTCATC	0.108
AGGTGACG	0.0988
CGTTATAG	0.105
ATCGCAGC	-0.0387
ACGATCAT	0.222
AGCAGTAC	-0.0878

Sequence	PBM E-score
GGTCACTA	0.281
CGTCATCA	0.349
CACGAAAA	0.31
AGTGATGA	0.366
ATTTCGTG	0.288
CCCAAAGG	-0.158
ACTGGCCG	-0.142
TCGTTTAA	0.341
CCGCACGG	0.0967
ATGACCCC	-0.103
ACGACGAA	0.373
CGACACGC	0.0501
CATTGCCG	0.0936
AGTCATCA	0.135
AACACAAC	-0.029
CGACTATA	0.129
AAGTGTTC	-0.0135
GGTCACGA	0.27
AACGATCA	0.24
AAATATGA	0.0696
AAGTGATC	0.41
ACCGTACG	0.34
CAGCTATA	-0.191
AATTACGA	0.186
ATCATTTC	0.312

Sequence	PBM E-score
CGCCGTCA	0.199
CGTGAGTC	0.0135
AGATTTAG	0.0517
TCGGTGCA	-0.0272
CGTTTGGC	0.0893
AGATCAAT	0.12
CTGCCATA	-0.0819
ATCATACG	0.315
CGTGCAAA	0.337
GTTGACAA	0.16
ATTATTTA	0.254
CAACCGCA	-0.0837
ATGTCATG	0.349
CGTCCATC	0.0706
CTATCACC	0.226
ATAAGGCA	0.14
CACCTCGC	-0.0945
GATTATCA	0.302
AGTGATGG	0.056
ACGACGAC	0.292
GTGATTAA	0.249
AATTGTCC	-0.0973
AATAACGA	0.325
CATTATCA	0.329
CATCCGAC	0.151

Sequence	PBM E-score
GCGTCGTA	0.418
AAAAGTTA	0.151
TATCACAA	0.25
ACGACCGC	0.041
CTAGGGCA	-0.273
ACTAGTGC	0.104
CAGTAATC	-0.00799
ACGACAGA	0.308
AAACGACG	0.238
ACGCACCA	-0.101
TGTGCACA	0.0303
CCCCCAGA	-0.326
ACTCGTAT	0.305
AGTTGAGG	-0.116
ACCCGTAA	0.0373
ACGACTAG	0.0858
ACACGTCA	0.151
AAACCGAC	-0.0139
ACTTACGA	0.325
GTCGTATA	0.402
GAGTAAAC	-0.0509
ACTCGTAA	0.173
CCGGAAGA	0.0618
CATCGTGC	0.314
ACAGCCGC	-0.223

Sequence	PBM E-score
CTACGGCA	0.291
AGGTTTCG	-0.199
ACGACTAA	0.0761
CGTGACCA	0.0961
CACTGAGA	-0.104
GCAGAACA	-0.122
CTGCTGGC	-0.25
CCTTTTAA	0.0637
GACGATAA	0.363
ACGTGATG	0.215
CCGTGACC	0.157
TTACGAAA	0.279
AGCGTACA	-0.121
GGTAGGAA	-0.0834
ACGGCGAC	0.224
GAGGAACA	-0.095
AGTATATA	0.31
CTGCCCTA	-0.132
GGACGAAC	0.323
AAACCGCG	-0.0683
GATCGTCA	0.277
CAGTCCAA	-0.177
AATATATC	0.139
GGATAACA	0.0228
CGTTGATC	0.247

Sequence	PBM E-score
ATACATTC	0.0799
GTAAACCA	-0.0676
CTCATTTA	0.0543
GCAAACGC	0.00943
GGCCGGCA	-0.157
AGATTCCC	-0.0908
GGATATCA	0.247
AGAGTGAT	0.387
TATTAATA	0.00602
ATCACGTC	0.336
CGTACAAC	0.276
AGTATGAC	0.186
CCTCACTA	0.159
CGATATCA	0.363
AGTACAAA	0.101
ATACGGTA	0.319
CTGACATA	0.0493
ATTCGTCC	0.296
CTTGATAA	0.138
GCACGAAA	0.336
TCTACCAA	-0.0268
ATGATACA	0.202
AGTATAAA	0.252
CGCCGTAA	0.0647
AGATAAGA	0.194

Sequence	PBM E-score
ATTGCGTG	-0.126
GAGTGACC	0.207
ACATATCA	0.341
AATAGTGA	0.358
CGGTACAA	0.211
ACATACGA	0.356
AGAATGAA	0.144
AACGATTA	0.172
CCCCAGGA	-0.301
ATGATATC	0.362
AGTTCTTC	-0.0427
TTACGGAA	0.124
ACCCTCGA	-0.17
CCTCTATC	-0.0168
CCATTTCC	-0.0246
GTAATCAC	0.141
CGTCACGC	0.145
ATACGGCG	0.384
ACCCCTAC	-0.271
TCAGTAGA	-0.0357
GGGCGCGA	0.0618
AGCGTGCA	0.0338
CTGTGATA	0.201
AAGCCACG	0.124
TGCACGAA	0.368

Sequence	PBM E-score
CTTATCCC	-0.0767
GTCTAAAC	0.00585
CGTGTGAA	0.311
ACCGTAAG	0.226
GAACGAAC	0.121
TCGTACGA	0.455
GAACGCGA	-0.146
GCCGTATA	0.379
GCGACGCA	0.196
CGTCTTTC	0.0707
GTCCCAAC	0.0207
AAAATCAC	0.352
ACGTCTAA	0.196
AACGGCGT	0.227
AGGGTGAG	-0.102
ATGGTGGC	-0.387
CAGTCGGG	0.0146
CGCACGAC	0.242
GCTCACGA	0.125
CGTACTCC	0.203
CTGATACA	0.0567
ATTTATTA	0.309
ACATCTGA	-0.0545
GCGTACTA	-0.0501
AACGGCAT	0.226

Sequence	PBM E-score
GACTGCGA	-0.206
ATAGTGAT	0.436
AAGTCACA	0.125
GAGAGGAC	-0.077
TACGATCA	0.208
AGATGCCC	-0.144
TCTTGTAA	0.0644
GAATGAGA	0.0436
GATGACAC	0.337
GCGTATAA	0.154
AGGGTGGG	-0.0843
AAAAACGT	0.0618
AACCGTCT	-0.0069
CAGACCTC	0.00051
AGTGTCAT	0.21
ATTATACC	0.217
CGACGTCA	0.123
CCCATTTC	-0.182
GCATGATA	0.268
CCCAAAAG	-0.135
GGAGTGAA	-0.0623
GCAGGTAC	-0.221
CAATGATA	0.322
CTGTACGA	0.383
AGGTGTCA	-0.0121

Sequence	PBM E-score
TCTCTCCA	-0.031
ACATTGAA	0.0551
CATCGTAC	0.382
AGGGGTAT	-0.179
AGTGAAGG	-0.145
AAACGATC	0.286
ACGACGGG	0.304
AAAGAGAG	-0.214
ACGATGCG	0.07
GATCACAA	0.26
GATATACC	0.34
GACCCTAA	0.012
CCTACGAC	0.288
ACGATAAA	0.352
ATATCATG	0.297
GCGTGTGA	-0.00541
ATTGACGA	0.377
AGCTACCC	-0.0429
CCTACGTC	0.0219
AGCTGCTC	-0.148
CGACGTGA	0.297
TGATTCAA	0.0649
CCGTACTA	0.338
TCTGATAA	0.134
ATGAGAAG	0.117

Sequence	PBM E-score
ACGATAAT	0.303
GCAAGCGC	-0.201
ACGTCACA	0.0823
CCGTGAAA	0.381
ATGTCATC	0.394
ATGTAGAC	-0.0712
GTTGACTA	-0.164
GTATAAAC	0.22
CGGCCCAC	-0.208
AAGCACCC	-0.201
GTGAGGTA	-0.0243
ACGTAGAC	0.0202
CATTAGGC	0.0172
ATTCGTCG	0.31
ACTGACTC	-0.262
GATGATCC	0.0853
AAATCGTG	0.192
CGTACGAG	0.343
GCTACAGA	-0.126
ACACGGCG	0.305
AAATCAAT	0.142
ACGATCAC	0.274
GCGAACTA	-0.0767
GAAATTCA	0.0636
ACTGACGG	-0.0335

Sequence	PBM E-score
GCCATTAA	0.0468
ATGGGGTA	-0.00916
AATGTCGA	0.146
GCACGAGA	0.178
CTACGTAC	0.297
GAGATGAC	0.141
TTTTAAAA	0.0597
AGGTCACG	0.235
ACCAAGAA	-0.00575
CGGAAAGA	-0.131
ATAATAAA	0.2
GTGACTAA	0.327
ATTCGGTC	0.0175
TCGACGAA	0.349
CGTCATTA	0.327
AGTATATG	0.0541
CGAGCTTA	-0.0534
ATCCCTGA	-0.0627
CCGCACGC	-0.186
ATCATGTA	0.208
AGACCATC	-0.195
CGTTCAGA	0.0456
ATCACGAT	0.26
CACTGATA	-0.056
AGTGCGAA	-0.196

Sequence	PBM E-score
CTGTCGCC	-0.202
AATTTCGA	0.00012
GCCGACGA	0.176
AATCGTCC	0.168
AAATATGC	0.0361
TATACGGA	0.164
TAATATAA	0.196
CGTGACGC	0.152
ATGGTACA	-0.0607
CATTATCG	0.0198
GCGCAACA	-0.123
CCTCGTAA	0.131
CGAACAGC	-0.165
GGCTTTAC	-0.225
ACGTACTA	0.188
AAGGACAT	0.0941
ATGGGTTC	-0.0947
ACGCTAGT	0.043
ACTCGATA	0.199
GATCGCCC	0.0433
AATTTATC	0.314
